# Results filed as inconclusive are left out. Active and inactive are the calls of the source. Calls come from the whole dose curve; as a rule, active = well fitted curve in the direction sought with a large enough effect; inconclusive = small, poorly fitted or top-dose-only effect, or another doubt; inactive = no such curve, though single readings can be large; an effect the other way counts as inactive or inconclusive.
# Test system: not listed separately
# Assay: Confirmation and Secondary Assay for Modulators of Hemoglobin Beta Chain Splicing at IVS2 705 locus (AID 930);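 note: HeLa cells stably expressing the EGFP-705 splicing reporter; GFP fluorescence per well restored by corrected splicing of the IVS2-705 intron in EGFP; % of control where 0% means no effect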
# Settings: HeLa EGFP-705 splicing reporter, GFP fluorescence, 48 h; series mostly up to 46.1 µM; activation: at the top concentration
# Procedure, shortened: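 Assay measures total GFP intensity per well in HeLa EGFP-705 cells after 2 days with compound; mis-splicing normally truncates EGFP, so fluorescence indicates corrected splicing.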
row,Compound,activation
1,Cc1cc(C(C)(C)C)c(O)c(C)c1CC1=NCCN1,0.123% (inactive)
2,NCCCCCC(=O)O,2.61% (inactive)
3,CN(C)CCC=C1c2ccccc2C=Cc2ccccc21,1.05% (inactive)
4,O=C(C1CCCCC1)N1CC(=O)N2CCc3ccccc3C2C1 (centres undefined),0.504% (inactive)
5,CCc1cccc2c3c([nH]c12)C(CC)(CC(=O)O)OCC3 (centres undefined),0.816% (inactive)
6,CN(C)c1nc(N(C)C)nc(N(C)C)n1,1.82% (inactive)
7,OCCN1CCN(CCCN2c3ccccc3Sc3ccc(C(F)(F)F)cc32)CC1,2.51% (inactive)
8,NC(=O)NO,0.598% (inactive)
9,O=c1c(O)c(-c2ccc(O)c(O)c2)oc2cc(O)cc(O)c12,60.5% [at 38.3 µM] (inactive)
10,CN1CCN(C2=Nc3cc(Cl)ccc3Nc3ccccc32)CC1,-1.08% (inactive)
11,O=C1c2c(O)ccc(O)c2C(=O)c2c(NCCNCCO)ccc(NCCNCCO)c21,1.58% (inactive)
12,Cc1cc(C(C)(C)C)cc(C)c1CC1=NCCN1,-0.0074% (inactive)
13,O=C(CCCN1CCC(O)(c2ccc(Cl)cc2)CC1)c1ccc(F)cc1,1.86% (inactive)
14,Cn1cnc2c1c(=O)[nH]c(=O)n2C,-0.541% (inactive)
15,NC12CC3CC(CC(C3)C1)C2,0.708% (inactive)
16,CC(C)Cc1ccc(C(C)C(=O)O)cc1 (centres undefined),0.462% (inactive)
17,CN1CCC(=C2c3ccccc3CC(=O)c3sccc32)CC1,-0.212% (inactive)
18,Cc1ccccc1N1C(=O)c2cc(S(N)(=O)=O)c(Cl)cc2NC1C (centres undefined),1.49% (inactive)
19,O=C(c1ccc(F)cc1)C1CCN(CCn2c(=O)[nH]c3ccccc3c2=O)CC1,-0.672% [at 38.3 µM] (inactive)
20,NCCc1cnc[nH]1,2.07% (inactive)

# Molecular target: Muscarinic acetylcholine receptor M1 (Rattus norvegicus) (UniProt P08482)
# Assay: qHTS Assay for Antagonists of Acetylcholine Muscarinic M1 Receptor: Kinetic Measurement of Intracellular Calcium Response (AID 943); note: nearly all actives have a fitted effect of over 75% in size; note: potency is the fitted concentration of half-maximal effect;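 for activity change, negative = inhibition: Fluo-4 calcium signal as peak divided by basal fluorescence over 4 min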
# Settings: M1-expressing cells, kinetic intracellular calcium fluorescence; series mostly up to 35.3 µM; activity change, negative = inhibition: at the top concentration
# Procedure, shortened: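 CHO cells stably expressing rat M1 were loaded with no-wash Fluo-4 dye for 1 h at 37C, pre-incubated 10 min with compound, then challenged with EC80 carbachol (100 nM final); kinetic calcium read 4 min, peak/basal ratio.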
# Chain of Muscarinic acetylcholine receptor M1 (Rattus norvegicus) (P08482 whole entry, looked up): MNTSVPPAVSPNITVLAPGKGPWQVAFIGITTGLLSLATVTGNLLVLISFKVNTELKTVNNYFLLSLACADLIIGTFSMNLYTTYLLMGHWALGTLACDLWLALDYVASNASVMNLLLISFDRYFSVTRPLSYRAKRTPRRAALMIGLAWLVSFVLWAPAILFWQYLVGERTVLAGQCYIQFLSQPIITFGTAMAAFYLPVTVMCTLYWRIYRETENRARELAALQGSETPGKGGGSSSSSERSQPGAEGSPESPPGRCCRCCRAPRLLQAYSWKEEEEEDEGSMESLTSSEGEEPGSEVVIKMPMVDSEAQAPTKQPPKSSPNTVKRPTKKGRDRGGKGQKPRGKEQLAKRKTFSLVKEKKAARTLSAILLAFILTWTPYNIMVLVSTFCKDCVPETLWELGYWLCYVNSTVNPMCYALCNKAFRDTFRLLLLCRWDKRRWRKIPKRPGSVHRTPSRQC
Compound,Potency,"activity change, negative = inhibition"
CN(C)CCC=C1c2ccccc2C=Cc2ccccc21,31.6 nM (active),–
COc1ccc(C2CNC(=O)C2)cc1OC1CCCC1 (centres undefined),–,-27.3% (inactive)
O=C1N(c2ccccc2)c2ccccc2C1(Cc1ccncc1)Cc1ccncc1,–,-43% (inactive)
Cn1ccc2cc3c(cc21)CCN3C(=O)Nc1cccnc1,–,-42.1% (inactive)
NCCc1cnc[nH]1,–,-34.5% (inactive)

# Molecular target: Muscarinic acetylcholine receptor M1 (Rattus norvegicus) (UniProt P08482)
# Assay: qHTS Assay for Antagonists of Acetylcholine Muscarinic M1 Receptor: Measurement of IP-One Response (AID 944); note: nearly all actives have a fitted effect of over 75% in size; note: potency is the fitted concentration of half-maximal effect
# Settings: CHO-M1 cells, IP-One HTRF, antagonist mode; series mostly up to 46.1 µM; activity change, negative = inhibition: at the top concentration
# Procedure, shortened: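 CHO cells expressing rat M1 receptor, recovered overnight, were pre-incubated 10 min with compound, then stimulated 30 min with carbachol at EC80 (200 nM) in LiCl-containing buffer, pH 7.4. IP1 accumulation was read by HTRF (620/665 nm).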
Compound,Potency,"activity change, negative = inhibition"
CN(C)CCC=C1c2ccccc2C=Cc2ccccc21,112 nM (active),–
O=C1c2c(O)ccc(O)c2C(=O)c2c(NCCNCCO)ccc(NCCNCCO)c21,5010 nM (active),–
CCOC(=O)C(C)(C)Oc1ccc(Cl)cc1,–,-41.4% (inactive)
COc1ccc(C2CNC(=O)C2)cc1OC1CCCC1 (centres undefined),–,-11% (inactive)
Cn1cnc2c1c(=O)[nH]c(=O)n2C,–,-22.7% (inactive)
O=C1N(c2ccccc2)c2ccccc2C1(Cc1ccncc1)Cc1ccncc1,–,-32.2% (inactive)
O=C(c1ccc(F)cc1)C1CCN(CCn2c(=O)[nH]c3ccccc3c2=O)CC1,–,-18.1% (inactive)
NCCc1cnc[nH]1,–,-23.8% (inactive)

# Molecular target: Pyruvate kinase (Leishmania mexicana) (UniProt Q27686)
# Assay: qHTS Validation Assay for Inhibitors of Leishmania Mexicana Pyruvate Kinase (AID 945); note: potency is the fitted concentration of half-maximal effect;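 for activity change, negative = inhibition: 0% = DMSO only neutral control wells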
# Settings: purified L. mexicana pyruvate kinase, enzyme activity, E451W mutant enzyme; series mostly up to 57.5 µM; activity change, negative = inhibition: at the top concentration
# Procedure, shortened: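 Pyruvate kinase activity of E451W LmPYK (0.2 nM) was followed as ATP output after 1 h at room temperature with 0.5 mM PEP and 0.1 mM ADP, detected by PKLight luminescence.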
# Chain of Pyruvate kinase (Leishmania mexicana) (Q27686 2-499 E452W): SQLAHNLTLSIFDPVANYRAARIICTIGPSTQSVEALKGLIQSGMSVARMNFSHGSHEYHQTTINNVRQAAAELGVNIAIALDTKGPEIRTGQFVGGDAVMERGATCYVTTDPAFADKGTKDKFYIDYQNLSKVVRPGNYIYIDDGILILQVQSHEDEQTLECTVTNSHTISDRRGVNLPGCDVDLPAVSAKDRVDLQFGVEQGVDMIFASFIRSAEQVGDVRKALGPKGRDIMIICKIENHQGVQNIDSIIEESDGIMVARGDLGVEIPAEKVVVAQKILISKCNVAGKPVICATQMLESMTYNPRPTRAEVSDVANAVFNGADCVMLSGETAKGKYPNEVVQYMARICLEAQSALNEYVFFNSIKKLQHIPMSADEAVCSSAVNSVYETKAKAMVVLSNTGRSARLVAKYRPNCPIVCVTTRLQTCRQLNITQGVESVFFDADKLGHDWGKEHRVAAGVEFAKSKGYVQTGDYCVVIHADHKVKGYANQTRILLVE
Compound,"activity change, negative = inhibition",Potency
Cc1cc(C(C)(C)C)c(O)c(C)c1CC1=NCCN1,3.84% (inactive),–
NCCCCCC(=O)O,2.13% (inactive),–
CN(C)CCC=C1c2ccccc2C=Cc2ccccc21,0.702% (inactive),–
CCc1cccc2c3c([nH]c12)C(CC)(CC(=O)O)OCC3 (centres undefined),-3.83% (inactive),–
CN(C)c1nc(N(C)C)nc(N(C)C)n1,-0.214% (inactive),–
OCCN1CCN(CCCN2c3ccccc3Sc3ccc(C(F)(F)F)cc32)CC1,-6.82% (inactive),–
NC(=O)NO,4.13% (inactive),–
O=c1c(O)c(-c2ccc(O)c(O)c2)oc2cc(O)cc(O)c12,-6.61% (inactive),–
CN1CCN(C2=Nc3cc(Cl)ccc3Nc3ccccc32)CC1,7.75% (inactive),–
Cc1cc(C(C)(C)C)cc(C)c1CC1=NCCN1,-1.77% (inactive),–
O=C(CCCN1CCC(O)(c2ccc(Cl)cc2)CC1)c1ccc(F)cc1,3.05% (inactive),–
CCOC(=O)C(C)(C)Oc1ccc(Cl)cc1,-2.69% (inactive),–
COc1ccc(C2CNC(=O)C2)cc1OC1CCCC1 (centres undefined),7.74% (inactive),–
C[C@](N)(Cc1ccc(O)c(O)c1)C(=O)O,4.38% (inactive),–
Cn1cnc2c1c(=O)[nH]c(=O)n2C,7.83% (inactive),–
CN(Cc1cnc2nc(N)nc(N)c2n1)c1ccc(C(=O)N[C@@H](CCC(=O)O)C(=O)O)cc1,5.25% (inactive),–
CC(C)Cc1ccc(C(C)C(=O)O)cc1 (centres undefined),6.19% (inactive),–
CN1CCC(=C2c3ccccc3CC(=O)c3sccc32)CC1,-7.4% (inactive),–
O=C1N(c2ccccc2)c2ccccc2C1(Cc1ccncc1)Cc1ccncc1,9.63% (inactive),–
Cn1ccc2cc3c(cc21)CCN3C(=O)Nc1cccnc1,–,7940 nM (active)
Cc1ccccc1N1C(=O)c2cc(S(N)(=O)=O)c(Cl)cc2NC1C (centres undefined),5.77% (inactive),–
Nc1nnc(-c2cccc(Cl)c2Cl)c(N)n1,5.02% (inactive),–
COc1nc(C)nc(Cl)c1NC1=NCCN1,4.81% (inactive),–
O=C(c1ccc(F)cc1)C1CCN(CCn2c(=O)[nH]c3ccccc3c2=O)CC1,-6.9% (inactive),–
Fc1ccc([C@@H]2CCNC[C@H]2COc2ccc3c(c2)OCO3)cc1,6.3% (inactive),–
NCCc1cnc[nH]1,-6.08% (inactive),–

# Source: PubChem BioAssay (NCATS)
